# MEKK3 PB1 HTS: modulators (inhibitors or enhancers) of MEK5 binding to human MEKK3 PB1 domain. AID 1529. 290,000 tested, 1.4% active. bead-based flow cytometry, Alexa488-MEK5 binding to MEKK3; actives lie on both sides; 0 = blocked by unlabeled MEK5, 100 = vehicle. Q99759. binding response (% of control), % at 10 µM;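 active = binding response more than 3 SD above or below the average of its plate-row segment, actives on both sides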;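 also: Alexa488 bead fluorescence after subtracting the streptavidin-only scavenger bead signal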
# MEKK2 mut-MEK5: signal of MEK5 binding to mutant human MEKK2 PB1 domain. AID 1530. bead flow cytometry, Alexa488-MEK5 binding to MEKK2 mutant. 290,000 tested, 0.35% active. percent response, % at 10 µM; in the data active = percent response above about 24%, passing the limit was not always enough
# MEKK2wt PB1 HTS: raises or lowers MEK5 binding to wildtype human MEKK2 PB1 domain; Q9Y2U5; binding response (% of control), % at 10 µM; 290,000 tested, 1.1% active; bead flow cytometry, Alexa488-MEK5 binding to MEKK2 WT; actives lie on both sides; in the data active = binding response below about 67% or above about 130%
# Rce1 inh: blocks yeast Ras-converting enzyme; Q03530; yeast membranes, quenched prenylated peptide cleavage fluorescence; calls only; 290,000 tested, 0.27% active; AID 2563;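 active = fall in fluorescence gain of 50% or more versus controls, with final raw signal at or below 3038400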
# Target sequence (Q03530 whole entry, looked up): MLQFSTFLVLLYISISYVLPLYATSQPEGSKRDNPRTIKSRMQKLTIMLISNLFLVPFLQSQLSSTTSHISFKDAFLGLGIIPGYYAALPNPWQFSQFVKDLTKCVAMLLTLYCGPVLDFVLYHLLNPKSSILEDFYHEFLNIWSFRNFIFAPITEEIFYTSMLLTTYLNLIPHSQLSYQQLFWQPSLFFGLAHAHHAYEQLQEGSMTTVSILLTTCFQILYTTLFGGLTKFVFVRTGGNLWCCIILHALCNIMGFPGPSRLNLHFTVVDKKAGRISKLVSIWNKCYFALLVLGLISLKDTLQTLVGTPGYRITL
# UBC13 inh: human UBC13 polyubiquitination inhibition | P61088 | UBC13 polyubiquitin chain formation, TR-FRET | inhibition, % at 20 µM | 330,000 tested, 0.47% active | AID 485273; in the data active = inhibition above about 45%, passing the limit was not always enough
# Target sequence (P61088 whole entry, looked up): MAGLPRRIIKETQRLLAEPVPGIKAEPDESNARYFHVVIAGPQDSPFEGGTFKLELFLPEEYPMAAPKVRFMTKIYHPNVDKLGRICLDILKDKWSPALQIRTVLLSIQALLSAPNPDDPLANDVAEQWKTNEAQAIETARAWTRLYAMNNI
# MEKK2wt confirm: raises or lowers MEK5 binding to wildtype human MEKK2, retest. bead flow cytometry, Alexa488-MEK5 binding to MEKK2 WT; actives lie on both sides. shares compounds with MEKK3 PB1 HTS. binding response (% of control), % at 10 µM. 5,900 tested, 2.4% active; in the data active = binding response below about 16% or above about 210%; inactive = in between
# MEKK2mut-MEK5: signal of MEK5 binding to mutant human MEKK2, retest; shares compounds with MEKK3 PB1 HTS; bead flow cytometry, Alexa488-MEK5 binding to MEKK2 mutant; percent response, % at 10 µM; 5,900 tested, 2% active; AID 1893; in the data active = percent response mostly above about 71%, no sharp cut-off; inactive = mostly below about 38%;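 also: higher means compound restores mutant binding toward wildtype level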
# MEKK3-MEK5 inh: confirmation of inhibitors of MEK5 binding to human MEKK3; binding response (% of control), % at 10 µM; shares compounds with MEKK3 PB1 HTS; 5,900 tested, 1.8% active; bead flow cytometry, Alexa488-MEK5 binding to MEKK3; stronger effect = lower value;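 active = binding response below 72% of control, or above a set upper limit, though filed actives all read lower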
# Hits are given with their value; i = inactive; nt = no result shown; + = active, no number; ! = not confirmed by another sample; [ ] = dose if it differs, or a comment. An excerpt weighted towards active compounds, which were near 2.5% of everything screened.
SMILES,MEKK3 PB1 HTS,MEKK2 mut-MEK5,MEKK2wt PB1 HTS,Rce1 inh,UBC13 inh,MEKK2wt confirm,MEKK2mut-MEK5,MEKK3-MEK5 inh
CC1CC(C)CN(C(=O)C2CCN(S(=O)(=O)c3ccc4c(c3)CC(C)N4C(=O)C3CC3)CC2)C1 (configuration not stated),i,i,i,i,i,nt,nt,nt
CCCn1c(NC(=O)c2ccc(C)cc2)nc2ccccc21,i,i,i,i,i,nt,nt,nt
C=CCN(C(=O)c1csnn1)C(C(=O)NC1CCCCC1)c1ccc(Cl)cc1 (configuration not stated),i,i,i,i,i,nt,nt,nt
COCc1nnc(NS(=O)(=O)c2ccc(C)cc2)s1,0.0[inhibitor],i,0.0[inhibitor],nt,i,i,i,i
Cc1ccc(NC(=O)c2ccccc2N(C)S(=O)(=O)c2ccccc2)c(C)c1,i,i,i,i,i,nt,nt,nt
O=[N+]([O-])c1ccc(N/N=C/c2c[nH]c3ccccc23)c(S(=O)(=O)Nc2ccc(Cl)cc2)c1,nt,nt,nt,i,i,nt,nt,nt
O=C(Cc1csc(Nc2nc(=S)[nH]c3ccccc23)n1)NCCCN1CCN(c2ccccc2F)CC1,i,i,147.0,i,i,i,i,i
COc1ccc(NC(=O)CN2C(=O)CSC(C)C2=O)c(OC)c1 (configuration not stated),137,i,i,i,i,i,i,i
COc1ccc(Br)cc1CN(C)C(=O)Cc1ccc(OC)c(S(=O)(=O)N2CCOCC2)c1,nt,nt,nt,nt,i,nt,nt,nt
O=C(CSc1nc2ccccc2s1)Nc1cc(S(=O)(=O)N2CCOCC2)ccc1Cl,129.0,i,i,i,i,i,i,i
Cn1c(C(=O)NCCCN2CCN(c3ccccc3F)CC2)cc2c(=O)[nH]c3ccccc3c21,i,i,148.0,i,i,i,i,i
Cc1ccccc1C(=O)Nc1ccnn1C1CCN(C2CCSCC2)CC1,i,i,i,i,i,nt,nt,nt
Cc1ccsc1/C=C(/C#N)C(=O)NCc1ccccc1,i,58.0,i,i,i,i,i,i
COc1ccc2c(c1)CCc1cn3nc(C)cc3nc1-2,8.0[inhibitor],i,i,i,i,i,i,i
CCS(=O)(=O)N1CCC(NC(=O)C(Cc2cc(OC)ccc2OC)NC(C)=O)CC1 (configuration not stated),i,i,i,i,i,nt,nt,nt
COCCCNC(=O)C(=O)C1C(=O)Nc2ccccc21 (configuration not stated),i,i,i,i,i,nt,nt,nt
CCC1=Nc2cc(C(=O)NCCCOC(C)C)ccc2Sc2ccccc21,128,i,i,i,i,i,i,i
NC(=O)CSC1=Nc2ccccc2C2=NC(c3ccccc3)C(=O)N12 (configuration not stated),i,i,i,+,i,nt,nt,nt
OCCN(CCO)c1ccc(C(c2ccccc2Cl)c2ccc(N(CCO)CCO)cc2Cl)c(Cl)c1,i,i,i,i,i,nt,nt,nt
CCCCC1(C)Cc2ccccc2C(=S)N1 (configuration not stated),2.0[inhibitor],i,2.0[inhibitor],i,i,i,i,i
NS(=O)(=O)c1ccc(CCNCc2cc(Br)ccc2OCc2ccccc2)cc1,i,i,145,i,i,i,i,i
CCOC(=O)CNC(=O)CSc1nc(-c2ccc(C)cc2)ns1,129,i,i,i,i,i,i,i
COc1ccc(OC)c(N2C(=O)CC(NNC(=O)c3ccc4c(c3)OCO4)C2=O)c1 (configuration not stated),nt,nt,nt,nt,i,nt,nt,nt
CN(C)CCN(C(=O)c1ccc(S(=O)(=O)N2CCc3ccccc32)cc1)c1nc2ccc(F)cc2s1,i,i,i,i,i,nt,nt,nt
CN1CCc2c(sc(NC(=O)c3ccc4ccccc4c3)c2C(N)=O)C1,i,i,135,i,i,i,i,i
SMILES,MEKK3 PB1 HTS,MEKK2 mut-MEK5,MEKK2wt PB1 HTS,Rce1 inh,UBC13 inh,MEKK2wt confirm,MEKK2mut-MEK5,MEKK3-MEK5 inh
Cc1ccc(N(C(=O)Cn2nnc3ccccc32)C(C(=O)NCc2ccccc2)c2ccccn2)cc1 (configuration not stated),128,i,i,i,i,i,i,i
CC(Oc1ccccc1)C(=O)N=C1SC2CS(=O)(=O)CC2N1c1cccc(F)c1 (configuration not stated),i,i,i,i,i,nt,nt,nt
Cc1ccc2c(c1)c(C)c(C)n2CC(O)Cn1nnc2ccccc21 (configuration not stated),i,i,i,i,i,nt,nt,nt
Cc1oc2c(CN3CCOCC3)c(O)ccc2c(=O)c1-c1ccccc1,i,i,i,+,i,nt,nt,nt
O=C(NC1CCCCC1)C(c1cccnc1)N(C(=O)c1csnn1)C1CCCC1 (configuration not stated),i,i,i,i,i,nt,nt,nt
Cc1nc2cc(C(=O)NCc3ccc4c(c3)OCO4)ccc2n1-c1ccc(Br)cc1,65[inhibitor],i,i,i,i,i,i,i
COCCN(CCOC)C(=O)c1ccc(SCc2ccc(C)cc2)c([N+](=O)[O-])c1,i,i,i,i,i,nt,nt,nt
O=C(O)Cn1nnc(COc2ccccc2)n1,i,i,i,nt,i,nt,nt,nt
O=C(O)c1ccc(N=Cc2c(O)ccc3ccccc23)cc1,i,i,i,i,i,nt,nt,nt
COC(=O)/C=c1/sc2nc3ccccc3n2c1=O,80[inhibitor],i,i,i,i,i,i,i
COc1cc(CNC(C)c2ccccc2)cc(Br)c1OCc1ccc(F)cc1 (configuration not stated),i,i,223,i,i,i,i,i
CCOC(=O)c1c(/N=C/c2cc(OC)cc([N+](=O)[O-])c2O)sc(C)c1C,135.0,i,i,i,i,i,i,i
CC(=O)Nc1ccc(N2C(=O)CSC2c2ccc(F)cc2)cc1 (configuration not stated),81[inhibitor],i,i,i,i,i,i,i
CCCN1CCC(=O)N([C@H](CSc2ccc(OC)cc2)c2ccccc2)CC1,129.0,i,165.0,i,i,i,i,i
[O-]/C(=C(\C(=S)Nc1ccc(SC(F)F)cc1)[n+]1ccccc1)c1cc(Cl)ccc1Cl,i,i,58.0[inhibitor],i,i,i,i,i
Cc1cccc(NC(=S)NCCc2ccc3c(c2)OCCO3)c1C,i,i,i,i,i,nt,nt,nt
CCOC(=O)CCC(=O)NCc1ccc2[nH]c(C)cc2c1,82[inhibitor],i,i,i,i,i,i,i
CC(C)[C@H](NC(=O)N1CCn2c1nc1ccccc12)C(=O)NC1CCCCC1,i,i,i,i,i,nt,nt,nt
COCCCn1c(SCC(=O)Nc2ccc(C(C)=O)cc2)nc2ccccc2c1=O,39[inhibitor],i,i,i,i,i,i,i
Cc1cc2cc(CNS(=O)(=O)c3ccccc3)ccc2n1C,i,i,39[inhibitor],i,i,i,i,i
Cc1cc(C(=O)NNC2CC(=O)N(c3ccc4ccccc4c3)C2=O)c(C)o1 (configuration not stated),nt,nt,nt,i,i,nt,nt,nt
Cc1nc(-c2nc(-c3c(C(=O)NN)noc3C)cs2)cs1,147.0,i,i,i,i,i,i,i
COC(=O)CC1C(=O)NCCN1C(=O)Nc1ccc(Cl)cc1 (configuration not stated),i,i,2.0[inhibitor],i,i,i,i,i
